Screening data deposited in PubChem by National Center for Advancing Translational Sciences (NCATS).
Tau ThT inhib: inhibitors of human tau fibril formation, thioflavin T binding. P10636. recombinant tau K18 P301L, heparin-induced fibrillization, ThT fluorescence. Potency, µM (doses to about 57.4 µM), for the others: at the top dose activity, negative = inhibition, hits mostly inhibitors. hit rate 2.1% among 270,000. AID 1460; note: potency is the fitted concentration of half-maximal effect; nearly all actives have a fitted effect of over 55% in size
Target sequence (P10636 561-689 P618L limits assumed): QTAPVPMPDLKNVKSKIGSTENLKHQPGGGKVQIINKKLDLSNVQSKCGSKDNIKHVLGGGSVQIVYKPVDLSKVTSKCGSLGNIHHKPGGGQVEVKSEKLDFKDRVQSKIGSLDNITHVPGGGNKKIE
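Fibril formation assay: tau K18 P301L at 15 uM with trace Alexa 594 label, heparin inducer 20 uM, pH 7 sodium acetate buffer, 37 C for 6 hr; endpoint ThT signal.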
Sfp inh: inhibitors of Bacillus subtilis Sfp phosphopantetheinyl transferase | Biochemical Sfp PPTase activity, qHTS | Potency, µM, without a hit: largest response in the series, negative = inhibition, hits mostly inhibitors | hit rate 3.5% among 310,000;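 note: the enzyme is Sfp with the accession as filed and its product quenches rhodamine fluorescence; potency is the fitted concentration of half-maximal effect; 0% = enzyme reaction without inhibitor and -100% = no enzyme wells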
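With Hepes-Na pH 7.6 buffer containing 10 mM MgCl2, Sfp (15 nM) modified BHQ-2-YbbR (12.5 uM) using rhodamine-CoA (5 uM). Two reads 30 minutes apart at 525/598 nm yielded each well's rate.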
Coupling enz: counter-screen for Giardia aldolase inhibitors: coupling enzyme system | coupling enzyme system counterscreen, AmpLite Red fluorescence | activity change, negative = inhibition, % at 58.2 µM, hits read low | hit rate 0.67% among 290,000; in the data active = activity change below about -30%
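Compounds tested against the coupling enzymes alone at 57.5 uM final; readout was AmpLite Red fluorescence (525/598 nm) after 20 min at RT.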
Tau fluor cs: counter-screen for tau fibril formation inhibitors | tau K18 P301L (four-repeat tau fragment) Alexa594 fluorescence, heparin fibrillization | Potency, µM (highest dose often 57.7 µM), for inactives: at the top dose activity change, negative = decrease | hit rate 0.93% among 280,000 | AID 1463; note: potency is the fitted concentration of half-maximal effect; nearly all actives have a fitted effect of over 55% in size
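Human K18 P301L tau (15 uM unlabeled plus 0.24 uM Alexa 594-labeled, final) in 100 mM sodium acetate pH 7 was mixed with compound and 20 uM heparin and incubated 6 hr at 37 C.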
Tau fibril FP: tau fibrillization inhibition (FP); P10636; K18 P301L tau heparin fibrillization, Alexa594 FP, 6 h; Potency, µM (top dose mostly 57.7 µM), for inactives: top-dose activity, negative = inhibition, most hits filed as inhibitors; hit rate 0.39% among 280,000; AID 1468; note: potency is the fitted concentration of half-maximal effect; nearly all actives have a fitted effect of over 55% in size
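Recombinant K18 P301L […], labeled with Alexa 594 at 0.24 uM over 15 uM unlabeled; heparin inducer 20 uM final; 37 C, 6 hr; FP endpoint.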
* hit, by the source's call; ! = a repeat was not active; [ ] = dose if it differs, or a comment. Rows were chosen to be rich in hits. Some 5.2% of all compounds tested hit in one or more screens of this group. Unless noted, calls come from the whole dose curve; as a rule, active = well fitted curve in the direction sought with a large enough effect; inconclusive = small, poorly fitted or top-dose-only effect, or another doubt; inactive = no such curve, though single readings can be large; an effect the other way counts as inactive or inconclusive. Unless noted, % is set by controls: 0 for no effect and ±100 for the full control effect.

Screening Cc1ccc(C(=O)C(NC(=O)c2ccco2)Nc2sc3c(c2C(N)=O)CCCC3)cc1 (stereo not drawn) returned Tau ThT inhib 28µM*, Sfp inh 79µM*, Coupling enz -5, Tau fluor cs inconclusive and Tau fibril FP -12%.
`Cc1ccnc(NC(=O)c2cccc([N+](=O)[O-])c2C)c1` gave Tau ThT inhib -2%, Sfp inh 12%, Coupling enz -1, Tau fluor cs -1% and Tau fibril FP 5%.
CCOc1cc(/C=N/NC(=O)CNc2cccc(C)c2)ccc1OC(=O)c1ccccc1 was read as Tau ThT inhib inconclusive, Sfp inh 4%, Coupling enz 0, Tau fluor cs 14µM*[quencher] and Tau fibril FP 10%.
`COc1ccccc1NC(=O)Cn1c(O)c(N=NC(=O)c2ccccc2O)c2ccccc21` gave Tau ThT inhib inconclusive, Sfp inh -56%, Coupling enz 0, Tau fluor cs -29% and Tau fibril FP -12%.
Screening COc1ccc(S(=O)(=O)N(CC(=O)Nc2ccccc2Br)Cc2ccccc2)cc1 returned Tau ThT inhib -8%, Tau fluor cs inconclusive and Tau fibril FP -10%.
`COc1ccc(NC(=O)Cn2c(=O)n(-c3ccc(OC)c(OC)c3)c(=O)c3ccccc32)cc1` gave Tau ThT inhib -7%, Tau fluor cs -4% and Tau fibril FP -6%.
`COc1ccc(C(=O)/C(Br)=C/C(=O)O)cc1` gave Sfp inh 16%.
Cc1ccc(/C=N/n2c(-c3ccccc3)n[nH]c2=S)cc1 was read as Sfp inh -1% and Coupling enz 0.
Screening CC1CCCN(CCOCCOc2ccc(Br)cc2Cl)C1 (stereo not drawn) returned Tau ThT inhib -7%, Sfp inh -25%, Coupling enz 2, Tau fluor cs -6% and Tau fibril FP 0%.
For CCN(CC)C(=O)CSc1nc2cc3c(cc2c(=O)n1Cc1ccc(C(=O)NCCc2ccc(OC)c(OC)c2)cc1)OCO3 the results were Tau ThT inhib 17%, Tau fluor cs 11% and Tau fibril FP -2%.
For COc1cccc(/C=N/Nc2nc3ccccc3[nH]2)c1O the results were Tau ThT inhib inconclusive, Sfp inh -9%, Coupling enz -6, Tau fluor cs -30% and Tau fibril FP 13%.
Screening O=C(CSc1nc2cc3ccccc3cc2[nH]1)Nc1cccc(C(F)(F)F)c1 returned Tau ThT inhib -6%, Tau fluor cs inconclusive and Tau fibril FP 3.2µM*.
Screening N#Cc1c(N)sc2c1CCCCCC2 returned Tau ThT inhib inconclusive, Sfp inh 40µM*, Coupling enz -5, Tau fluor cs inconclusive and Tau fibril FP 1%.
`Cc1sc(N)c(C(=O)c2cccc(C(F)(F)F)c2)c1C` gave Tau ThT inhib inconclusive, Sfp inh 79µM*, Coupling enz -13, Tau fluor cs -26% and Tau fibril FP -7%.
`COC(=O)c1ccc(CC(=O)c2c(C)cc(O)cc2O)o1` gave Tau ThT inhib 28µM*, Sfp inh 40µM*, Coupling enz -13, Tau fluor cs inconclusive and Tau fibril FP inconclusive.
For C/C(CCc1ccc2c(c1)OCO2)=N\N=C(/N)SC1CC(=O)N(c2ccccc2F)C1=O (stereo not drawn) the results were Tau ThT inhib -5%, Sfp inh 79µM*, Coupling enz -8, Tau fluor cs -7% and Tau fibril FP 3%.
`CCN(CC)CCNC(=O)c1ccc(NC(=O)c2cn(-c3ccc(F)cc3)nc2-c2cccc(OC)c2)cc1` gave Sfp inh 50µM* and Coupling enz -2.
For CCSc1nnc(NC(=O)C2C3CCC(C3)C2C(=O)O)s1 (stereo not drawn) the results were Tau ThT inhib -1%, Sfp inh -4%, Coupling enz 2, Tau fluor cs -4% and Tau fibril FP -3%.
CC(Oc1ccccc1)C(=O)Nc1c(C(=O)Nc2cccc(F)c2)oc2ccccc12 (stereo not drawn) was read as Tau ThT inhib 10%, Tau fluor cs inconclusive and Tau fibril FP 10µM*.
For Cc1cc(C)c(NC(=O)c2c(C)oc3c2C2=NCCN2C=N3)c(C)c1 the results were Tau ThT inhib 1%, Tau fluor cs -1% and Tau fibril FP 3%.
Screening Cc1ccc(S(=O)(=O)NCC23C=CC(O2)C2C(=O)N(c4ccccc4)C(=O)C23)cc1 (stereo not drawn) returned Tau ThT inhib inconclusive, Sfp inh 28µM*, Coupling enz -2, Tau fluor cs -4% and Tau fibril FP 3%.
For O=C(NCC1CCCO1)C1CCCN1C(=O)NC1CCCCC1 (stereo not drawn) the results were Tau ThT inhib -8%, Sfp inh 17%, Coupling enz 0, Tau fluor cs -7% and Tau fibril FP -1%.
`Cc1ccc(CNS(=O)(=O)c2ccc3[nH]c4c(c3c2)CCCC4)cc1` gave Tau ThT inhib 1%, Tau fluor cs inconclusive and Tau fibril FP inconclusive.
Cc1c(Cl)cccc1-n1ncc(C(=O)Nc2ccc(F)cc2F)c1C1CCN(C(=O)OC(C)(C)C)CC1 was read as Tau ThT inhib -11%, Tau fluor cs -14% and Tau fibril FP -1%.
For COc1ccccc1-c1cc2nc(C)c(CCC(=O)NCCc3ccc(SC)cc3)c(C)n2n1 the results were Tau ThT inhib -10%, Tau fluor cs -16% and Tau fibril FP 7%.
CCCOc1cccc(C(=O)N(Cc2ccc(C)o2)C2CCS(=O)(=O)C2)c1 (stereo not drawn) was read as Tau ThT inhib -8%, Tau fluor cs -17% and Tau fibril FP -10%.
For COc1ccc(-n2c(/C=C/c3cccc4ccccc34)nc3ccccc3c2=O)cc1Cl the results were Tau ThT inhib -2%, Tau fluor cs -10% and Tau fibril FP inconclusive.
O=C(O)CC(Sc1n[nH]c(=S)s1)C(=O)O (stereo not drawn) was read as Tau ThT inhib -16%, Sfp inh 16µM*, Coupling enz -1, Tau fluor cs -9% and Tau fibril FP -1%.
